From PubChem BioAssay
IDE exosite inh – exo-site inhibitors of human insulin-degrading enzyme. P14735. hit rate 6.3% among 17,000. z-score at 20 µM. purified IDE, FL-6b probe fluorescence polarization; stronger effect = lower value. AID 1259349;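 active = z-score of -3 or lower, meaning strong loss of probe binding signal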;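 note: His-tagged human IDE residues 42-1019 made in E. coli with 30 nM FL-6b probe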
Numbers without * were called inactive; ! = not active in a repeat. Only a selection was taken, and hits are over-represented in it overall.

SMILES | IDE exosite inh
COc1cccc(CN2CCCCN3[C@H](CO)[C@@H](c4ccc(C#Cc5cccnc5)cc4)[C@H]3C2)c1 | 1.5
O=C(NC1CCCCC1)N1CC(=O)N2[C@@H](CO)[C@H](c3ccc(-c4cccc(F)c4)cc3)[C@@H]2C1 | -1.2
Cc1ccccc1S(=O)(=O)N1CCCCN2[C@H](CO)[C@@H](c3ccc(-c4cccc(F)c4)cc3)[C@H]2C1 | 4.1
C[C@@H]1CN([C@H](C)CO)C(=O)c2cc(NS(=O)(=O)c3cn(C)cn3)ccc2O[C@H]1CN(C)S(=O)(=O)c1ccc(F)cc1 | -4.5*
COc1ccc(-c2ccc([C@@H]3[C@H](C#N)N(C(=O)NC(C)C)[C@H]3CO)cc2)cc1 | 0.084
Cc1ccccc1-c1ccc([C@H]2[C@H](CO)N3CCCCN(CC4CC4)C[C@@H]23)cc1 | -2
C[C@@H]1CN([C@@H](C)CO)C(=O)c2cc(NC(=O)CCCN(C)C)ccc2O[C@@H]1CN(C)Cc1ccc(Cl)c(Cl)c1 | 0.94
Cc1ccccc1-c1ccc([C@H]2[C@H]3CN(C(=O)NC4CCCC4)CC(=O)N3[C@H]2CO)cc1 | -12*
CCC(=O)N1[C@H](CO)[C@H](c2ccccc2)[C@H]1CNC(=O)CN1CCOCC1 | 3.5
COc1ccc2c3c([nH]c2c1)[C@H](CO)N(C)CC31CCN(C(=O)c2ccccn2)CC1 | -1.8
N#C[C@H]1[C@H](c2ccc(-c3cncnc3)cc2)[C@@H](CO)N1C(=O)CN1CCOCC1 | 0.85
CS(=O)(=O)N1[C@H](C#N)[C@@H](c2ccccc2-c2ccccc2F)[C@H]1CO | -0.14
COc1ccccc1S(=O)(=O)N1C[C@@H]2N[C@H](C1)C2c1ccc(-c2ccccc2C)cc1 (stereo not given in full) | -7.9*!
O=C(CN1CCOCC1)N1CC(=O)N2[C@H](CO)[C@@H](c3ccc(-c4cccc(F)c4)cc3)[C@@H]2C1 | -1.9
O=C(c1cccc(F)c1)N1CC(=O)N2[C@H](CO)[C@@H](c3ccc(-c4ccccc4F)cc3)[C@@H]2C1 | -1.4
COc1ccc(S(=O)(=O)N2C[C@H](O)COC[C@@H]3O[C@@H](CC(=O)N[C@@H]4CCN(Cc5ccccc5)C4)CC[C@H]32)cc1 | -1.6
C[C@@H]1C(=O)N[C@H](c2ccccc2)CC=CC[C@H](C)Oc2ccccc2C(=O)N1C (mixture of isomers) | -0.28
N#C[C@H]1[C@H](c2ccc(-c3cccc(F)c3)cc2)[C@@H](CO)N1c1nc(-c2ccccc2)cs1 | 0.24
COc1ccccc1-c1ccc([C@@H]2[C@@H](CO)N(C(=O)C3CC3)[C@H]2C#N)cc1 | -7.8*
COc1ccc(C[C@H]2CCn3nncc3COC[C@@H](c3ccccc3)NC2=O)cc1 | -0.58
CO[C@H]1CC[C@H]2CCN(C)C(=O)CCCN(C)C(=O)c3cc(C#N)ccc3OC[C@H]1O2 | 0.19
Cc1ccccc1-c1ccc([C@@H]2[C@@H](CO)N3CCCCN(C(=O)c4cccnc4)C[C@H]23)cc1 | -2.2
COCC#Cc1ccc([C@@H]2[C@H](CO)N3C(=O)CN(C(=O)CN4CCOCC4)C[C@@H]23)cc1 | 0.78
Cc1ccc(-c2ccc([C@@H]3[C@@H]4CN(Cc5ccccc5F)C[C@H]3N4)cc2)cc1 | 0.62
CC(C)NC(=O)N1[C@H](CO)[C@H]2c3ccccc3N(C)C[C@H]21 | 3.6
SMILES | IDE exosite inh
Cc1ccc(-c2ccc([C@@H]3[C@H](CO)N4CCCCN(C(=O)c5ccncc5)C[C@@H]34)cc2)cc1 | -1.2
CC(C)C#Cc1ccc([C@H]2[C@H]3CN(C(=O)NC(C)C)CCCCN3[C@H]2CO)cc1 | -0.26
CNC[C@H]1Oc2ncc(-c3cncnc3)cc2C(=O)N([C@@H](C)CO)C[C@H]1C | -1.5
Cc1ccccc1-c1ccc([C@H]2[C@@H](CO)N3C(=O)CN(C(=O)c4ccccc4)C[C@@H]23)cc1 | -8.3*
CCC(=O)N1CC(=O)N2[C@H](CO)[C@@H](c3ccc(C#CC(C)C)cc3)[C@@H]2C1 | 0.36
C[C@@H]1CN([C@@H](C)CO)C(=O)c2ccccc2-c2ccccc2CO[C@@H]1CN(C)Cc1cccc(C(=O)O)c1 | -1
O=C([C@@H]1[C@@H](CO)[C@@H]2Cn3c(cccc3=O)[C@@H]2N1C(=O)CC1CC1)N1CCc2ccccc2C1 | 1.1
CC(C)[C@@H]1COCc2cnnn2CCC[C@@H](C)C(=O)N1 | -0.25
COC(=O)c1ccc(CN2CC(=O)N3[C@H](CO)[C@@H](c4ccc(Br)cc4)[C@@H]3C2)cc1 | -3.5*
CCC(=O)N1[C@H](C#N)[C@H](c2ccccc2-c2ccccc2)[C@H]1CO | 1.2
CCC(=O)N1CCCCN2[C@H](CO)[C@@H](c3ccc(C#Cc4cccnc4)cc3)[C@@H]2C1 | -5.2*
C[C@H]1COCn2nncc2CC[C@@H](Cc2ccc(-c3ccccc3)cc2)C(=O)N1 | 0.24
Cc1cccc(-c2ccc([C@@H]3[C@@H](CO)N4C(=O)CN(S(=O)(=O)c5cccc(F)c5)C[C@@H]34)cc2)c1 | -0.98
CCCC#Cc1ccc([C@@H]2[C@H](CO)N3CCCCN(S(=O)(=O)CC)C[C@@H]23)cc1 | -3*
COc1ccccc1NC(=O)N1CC(=O)N2[C@H](CO)[C@@H](c3ccc(-c4cccc(C)c4)cc3)[C@@H]2C1 | -9.4*
COc1ccc2c3c([nH]c2c1)[C@H](CO)N(S(C)(=O)=O)CC31CN(C(=O)Cc2cccnc2)C1 | 0.26
O=C(Cc1cccnc1)N1CC(=O)N2[C@H](CO)[C@H](c3ccc(C#CC4CCCCC4)cc3)[C@@H]2C1 | -2.3
CCCC(=O)Nc1ccc2c(c1)C(=O)N(C)C[C@@H](OC)[C@H](C)CN(Cc1cc(-c3ccccc3)on1)[C@H](C)CO2 | 1.4
OC[C@H]1[C@H](c2ccc(-c3ccccc3)cc2)[C@H]2CN(Cc3cncnc3)CCCCN21 | 0.9
O=C(Nc1ccccc1F)N1CC(=O)N2[C@H](CO)[C@H](c3ccc(C#CC4CCCC4)cc3)[C@@H]2C1 | 2.3
Cc1ccccc1-c1ccc(C2[C@@H]3CN(S(=O)(=O)c4cn(C)cn4)C[C@H]2N3)cc1 (stereo not given in full) | -5.3*
C/C=C/c1ccc([C@@H]2[C@H]3CN(S(=O)(=O)c4ccc(OC)cc4)CCCCN3[C@H]2CO)cc1 | 0.079
CC(C)NC(=O)N1CCCCN2[C@H](CO)[C@H](c3ccc(C#CC4CC4)cc3)[C@H]2C1 | -1.7
C[C@H](CO)N1C[C@H](C)[C@@H](CN(C)Cc2ccc3c(c2)OCO3)OCCCC[C@H](C)Oc2ccc(NS(=O)(=O)c3cn(C)cn3)cc2C1=O | -0.07
O=C(c1ccc(F)cc1)N1CCCCN2[C@H](CO)[C@@H](c3ccc(/C=C/c4ccccc4)cc3)[C@@H]2C1 | 0.98
SMILES | IDE exosite inh
O=C(C[C@@H]1C=C[C@@H](NC(=O)c2ccncc2)[C@H](CO)O1)NCC1CC1 | 0.28
COCC(=O)N1CCCCN2[C@H](CO)[C@H](c3ccc(-c4ccccc4)cc3)[C@H]2C1 | -0.28
COCC#Cc1ccc([C@@H]2[C@@H](CO)N3CCCCN(C(=O)NC4CCCC4)C[C@@H]23)cc1 | -1
CC(=O)N1CC(=O)N2[C@H](C1)[C@H](c1ccc(C#CC(C)C)cc1)[C@@H]2CO | 0.56
CCC(=O)N1CCCCN2[C@@H](CO)[C@H](c3ccc(C#CCOC)cc3)[C@@H]2C1 | 2.8
CCCNC(=O)C[C@@H]1CC[C@H]2[C@H](COc3ccc(NC(=O)CC)cc3C(=O)N2C)O1 | 0.3
O=C(Nc1ccccc1F)N1CCCCN2[C@H](C1)[C@@H](c1ccc(/C=C/c3ccccc3)cc1)[C@@H]2CO | -2.7
O=C1CN(S(=O)(=O)Cc2ccccc2)C[C@H]2[C@H](c3ccc(C#Cc4cccc(F)c4)cc3)[C@@H](CO)N12 | 3.8
COc1cccc(C#Cc2ccc([C@H]3[C@@H](C#N)N(C(=O)C4CCC4)[C@@H]3CO)cc2)c1 | -0.036
